GIRK2 act: activators of NPY4-receptor-primed GIRK2 channels, summary, cell-based, HEK293, thallium flux | G protein-activated inward rectifier potassium channel 2 (Homo sapiens), P48051 | activation (% efficacy), % for hits at 37.5 µM | HEK293 GIRK2/NPY4 cells, thallium flux fluorescence | 34,000 tested, under 10 active | AID 1259324, 2017;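 active = primary screen hit, no activity in plain HEK293 cells, and in GIRK2-only cells above 5% efficacy rising with concentration; inactive = the rest, including fluorescent compounds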;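 note: efficacy is normalized control-subtracted fluorescence 15 s after thallium addition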
GluA2 TARP mod: modulators of GluA2-stargazin AMPA receptor complexes, primary screen, cell-based, membrane potential dye; AID 1259245, 2017; Voltage-dependent calcium channel gamma-2 subunit (Mus musculus) + Glutamate receptor 2 …; 40,000 tested, 3.5% active; calls only at 30 µM; HEK293 GluA2+stargazin, membrane potential dye (FDSS), glutamate EC50; hits were called plate by plate, in both directions;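 active = any of four per-well response measures lying three or more SD from its plate-wide compound average, in either direction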
Calls only; n = inactive; x = no result given; + = active, no number; ! = a repeat was not active. This excerpt belongs to a sample that is enriched for hits.

SMILES | GIRK2 act | GluA2 TARP mod
CN1CCOc2ccc(NS(=O)(=O)c3ccccc3)cc2C1=O | x | +
Cc1onc(-c2ccccc2Cl)c1C(=O)N1CCN(Cc2nnnn2-c2ccc(F)c(F)c2)CC1 | n | +
O=C(Cc1cc(-c2cccs2)on1)Nc1ccon1 | n | x
NC(=O)C1Cc2ccccc2N1C(=O)NCCc1ccccc1 (stereo unspecified) | n | n
O=C(c1ccc(F)cc1F)N1CCN(c2ccc3nnc(-c4ccco4)n3n2)CC1 | n | n
O=C(NCCCc1ccccc1)c1csc(NS(=O)(=O)c2cccs2)n1 | n | n
CCN1CCc2c(sc(NC(=O)c3ccc(C)c(C)c3)c2-c2nc3ccccc3s2)C1 | x | n
Cn1c(=O)c2cc(C(=O)NCCCN3CCOCC3)sc2n(C)c1=O | n | +
COCCn1c(=O)c2c(nc(-n3nc(C)cc3C)n2C)n(C)c1=O | x | +
COCCn1c(=O)c2c(nc3n(-c4ccccc4F)c(C)cn23)n(C)c1=O | n | n
COc1nn(C)cc1C(=O)NCC(=O)NCC(F)(F)F | n | n
O=C(Nc1ccc2c(c1)OCCO2)N1CCC2(CC1)NC(=O)N(Cc1ccccc1)C2=O | n | x
COc1cc(OC)cc(C(=O)Oc2c(S(=O)(=O)c3ccc(C)cc3)c(C)nn2C(C)(C)C)c1 | x | +
COc1ccc(OC)c(CNC(=O)c2sc(-n3cccc3)nc2C(C)C)c1 | n | n
Cc1ccc(C)c(CN2C(=O)N(c3cc(C)ccc3C)C3CS(=O)(=O)CC32)c1 (stereo unspecified) | x | +
COc1ccc(C(=O)C2C(=O)N(c3ccccc3)N=C2C)cc1OC (stereo unspecified) | n | n
COc1ccc2sc(=NC(C)=O)n(CCSC)c2c1 | x | n
Cc1cc(N2CCN(C)CC2)nc(SCC2COc3ccccc3O2)n1 (stereo unspecified) | x | +
Cc1ccc(S(=O)(=O)Nc2ccc3c(c2)CCCN3S(=O)(=O)c2ccccc2)c(C)c1 | x | n
CCOCCn1c(=O)c2c(nc3n2CC(C)CN3c2ccc(Br)cc2)n(C)c1=O (stereo unspecified) | x | n
COc1cccc(OCC(=O)NCC(C)(O)c2ccc(-c3ccccc3)cc2)c1 (stereo unspecified) | n | +
CC(=O)c1ccc(C(=O)Nc2nnc(-c3cc(C)n(C)n3)o2)cc1 | n | +
COc1ccc(CCNC(=O)CC2CCCCN2S(=O)(=O)c2ccc(Cl)cc2)cc1OC (stereo unspecified) | x | +
Cn1c(=O)c2c(nc3n2CC(c2ccc(F)cc2)=NN3CC(N)=O)n(C)c1=O | x | +
COc1ccc(C(C)C)cc1S(=O)(=O)NCCN1CCN(S(=O)(=O)c2cc(C(C)C)ccc2OC)CC1 | x | n
SMILES | GIRK2 act | GluA2 TARP mod
O=C(COc1cccc2c1CCN(Cc1ccccc1)C2=O)NC1CCCCC1 | x | n
C=CCCC(=O)NCC1CCN(C(=O)NC(C)(C)C)CC1 | n | n
COc1ccc(S(=O)(=O)NCCOc2ccc(-c3ccc(F)cc3)nn2)cc1F | n | +
O=C(C1COCC(=O)N1Cc1ccccc1)N1CCN(c2cccc(Cl)c2)CC1 (stereo unspecified) | n | +
O=C(Cc1csc(Nc2ccccc2)n1)NCc1cccs1 | n | n
COc1ccc(Nc2cc(C)nc(N3CCN(C(=O)C4CCCC4)CC3)n2)cc1 | n | +
CCS(=O)(=O)c1ccc(C(=O)Nc2sc(C(=O)OC)c(C)c2C#N)cc1 | n | +
c1ccn2cc(C34CC5CC(CC(C5)C3)C4)nc2c1 | x | +
COc1ccc(S(=O)(=O)NCC(c2ccsc2)N(C)C)cc1Cl (stereo unspecified) | n | n
Cc1nc(NCCNC(=O)Nc2ccccc2)cc(N2CCCC2)n1 | n | x
CCN1CCc2c(sc(NC(=O)c3cc4ccccc4o3)c2-c2nc3ccccc3s2)C1 | x | n
CCNc1cc(C)nc(N2CCN(C(=O)COc3ccccc3)CC2)n1 | n | n
O=C(c1ccc(Br)s1)N(CCN1CCOCC1)c1nc2ccccc2s1 | n | n
O=C(CSCC(O)CON=C1c2ccccc2-c2ccccc21)Nc1ccccc1 (stereo unspecified) | n | n
COc1ccc(-c2csc(NC(=O)c3ccc(SC(C)C)cc3)n2)c(OC)c1 | x | +
COc1ccc(S(=O)(=O)N2CCCCC2CC(=O)NC2CCCCCC2)cc1 (stereo unspecified) | x | +
Cc1ccnc(C(=O)Nc2ccc(Nc3cc(N4CCOCC4)nc(C)n3)cc2)n1 | n | x
Cc1ccc(CN2C(=O)CC(N3CCOCC3)C2=O)cc1 (stereo unspecified) | n | n
O=C(CCc1ccccc1)NCCn1ncc2c(N3CCCC3)ncnc21 | n | n
CS(=O)(=O)c1ccc(C(=O)Nc2nnc(-c3ccc(Br)s3)o2)cc1 | n | n
COc1ccc2nc(N(CCN3CCOCC3)C(=O)c3ccc(S(C)(=O)=O)cc3)sc2c1 | x | n
Cc1ccc(Cn2c(CO)cnc2SCC(=O)N2CCN(c3ccccc3)CC2)cc1 | n | n
COc1ccc(S(=O)(=O)CC(=O)Nc2nc(-c3ccc(C)c(C)c3)cs2)cc1 | n | n
CCOC(=O)N1CCN(C(=O)Cn2c(S(C)(=O)=O)nc3ccccc32)CC1 | n | n
Cc1cc(C)cc(C(=O)N2CCN(c3nc(C)cc(N4CCCCC4)n3)CC2)c1 | x | n
SMILES | GIRK2 act | GluA2 TARP mod
COc1cc(/C=C2\SC(=S)N(c3cccc(C)c3C)C2=O)cc(OC)c1OC | x | +
Cc1ccc(N2CC(c3nc4ccccc4n3Cc3ccccc3C)CC2=O)cc1 (stereo unspecified) | x | n
Cc1ccc(-n2ccnc2N2CCN(C(=O)CCc3ccccc3)CC2)cc1 | n | n
COc1ccc(S(=O)(=O)NCC2CCN(C3CCCC3)CC2)cc1 | n | n
CCCCOc1cc(C)cc2oc(=O)cc(-c3ccccc3)c12 | x | n
CN1C(=O)Cc2cc(NC(=O)c3ccno3)ccc21 | n | +
COc1ccc(CCC(=O)Nc2ccc(N3CCCCC3=O)c(OC)c2)cc1 | n | n
Cc1cc(C(=O)Nc2sc3c(c2-c2nc4ccccc4s2)CCN(Cc2ccccc2)C3)on1 | x | +
COc1ccc(Cl)cc1C(=O)N1CCN(c2ncnc3c2nnn3-c2ccccc2)CC1 | x | n
CCCC(=O)NCc1cc(-c2nn(C)c(=O)c3ccccc23)ccc1OC | x | n
COCc1cc(=O)[nH]c2cc(NC(=O)c3ccccc3OC)ccc12 | n | x
COc1cc(/C=C2\Oc3cc(OCC(=O)OC(C)C)ccc3C2=O)cc(OC)c1OC | x | n
CCc1cc2c(N3CCN(c4nc(C)cc(C)n4)CC3)ncnc2s1 | x | n
O=C(NCc1cccs1)Nc1ccc(Cl)c(N2CCCS2(=O)=O)c1 | n | n
COc1cc(C(=O)Nc2nnc(-c3cccc(SC)c3)o2)cc(OC)c1OC | n | n
COc1ccccc1/C=C(\C#N)C(N)=C(C#N)C#N | n | +
CCC(CC)C(=O)NCCNc1ccc(Nc2cccc(C)n2)nn1 | n | +
CC(C)n1ccc(-c2nnc(NC(=O)COc3ccc(Cl)cc3Cl)o2)n1 | n | n
CN1CCN(CC(O)COCCOc2ccc(Br)cc2)CC1 (stereo unspecified) | n | n
COc1ccc(-c2ccc(C)c(NS(=O)(=O)c3ccc(NC(=O)C(C)C)cc3)c2)nn1 | n | +
CN1CCOc2ccc(NS(=O)(=O)c3ccc(-c4ccccc4)cc3)cc2C1=O | x | n
COc1ccc(OCCCN2C(=O)C3(OCCCO3)c3cccc(C)c32)cc1 | n | +!
CCOc1ccc(-n2nnnc2SC(C)C(=O)Nc2ccccc2C#N)cc1 (stereo unspecified) | x | +
